Our source for the inhibition of mean fluorescence and inhibition of percent positive cells values is PubChem BioAssay AID1014 (NMMLSC, 2008).

The nature of the assay: quorum sensing inhibitors in bacterial reporter, SAR follow-up, flow cytometry, SAR analogs (AID 1014).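 Further: Staphylococcus aureus RN6390 with RNAIII-GFP reporter stimulated by AIP; bacteria incubated with compound for 3 hours at 37 °C.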 To be noted: at 20 µM, stronger effect = higher value; inhibition of percent positive cells: flow cytometry fluorescence, measured here: percent reporter-positive cells. Background: Flow cytometry measures light scatter and fluorescence of single cells or particles in a stream.

Each structure is given as a SMILES string. The source made the active and inactive calls. No stated cut-off is given here; in the data, active means inhibition of mean fluorescence above about 33%; inactive means the rest.

In the case of `CCOC(=O)c1oc2cccc(O)c2c1C`, the inhibition of mean fluorescence was 0.4% (inactive) and the inhibition of percent positive cells is -0.8%.

Take `COc1cccc(Nc2c(F)c(F)c(F)c(F)c2C(=O)O)c1`: the inhibition of mean fluorescence was -12.9% (inactive) and the inhibition of percent positive cells is -0.2%.

In the case of `O=C(NCC(c1cccnc1)N1CCN(c2ccccc2F)CC1)c1ccco1` (stereo unspecified), the inhibition of mean fluorescence is -27.7% (inactive) and the inhibition of percent positive cells is -1.9%.

For `O=C(NCCN1CCN(C(=O)c2cc(F)c(F)cc2Cl)CC1)c1cc(F)c(F)cc1Cl`, the inhibition of mean fluorescence is -25.7% (inactive) and the inhibition of percent positive cells was -1.2%.

For `CC(C)c1ccc(NC(=O)C(c2cc3c(cc2[N+](=O)[O-])OCO3)N2CCOCC2)cc1` (stereo unspecified), the inhibition of mean fluorescence is 8.1% (inactive) and the inhibition of percent positive cells was 0.7%.

As for `Cc1ccc2occ(/C=C/C(=O)c3ccc(O)cc3)c(=O)c2c1`, the inhibition of mean fluorescence was -0.6% (inactive) and the inhibition of percent positive cells was -0.1%.

Regarding `Cc1cc(C)nc(Nc2ccccc2C(=O)O)n1`, the inhibition of mean fluorescence is 22.7% (inactive) and the inhibition of percent positive cells was -0.8%.

Regarding `O=C(Nc1ccc2c(c1)OCCO2)C(c1ccc(F)cc1)N1CCCCC1` (stereo unspecified), the inhibition of mean fluorescence is 12.6% (inactive) and the inhibition of percent positive cells is -0.6%.

In the case of `O=C(CN1CC(c2ccccc2)CC1=O)Nc1ccc2c(c1)OCO2` (stereo unspecified), the inhibition of mean fluorescence is 5.5% (inactive) and the inhibition of percent positive cells is -0.1%.

Turning to `O=C(NCC(c1cccnc1)N1CCN(c2ccccc2F)CC1)C1CCCCC1` (stereo unspecified), the inhibition of mean fluorescence was -12.9% (inactive) and the inhibition of percent positive cells is -0.1%.

For the compound `CC1CCN(c2c(NCC3CCC(C(=O)NCc4ccc5c(c4)OCO5)CC3)c(=O)c2=O)CC1` (stereo unspecified), the inhibition of mean fluorescence was -24.3% (inactive) and the inhibition of percent positive cells was -0.6%.

With `Cc1nnc(N2CCC(C(=O)Nc3ccc4c(c3)OCCO4)CC2)c2nn(-c3ccccc3)c(C)c12`, the inhibition of mean fluorescence is -7.3% (inactive) and the inhibition of percent positive cells came to 0%.

As to `O=C(NCC(c1cccnc1)N1CCOCC1)c1cccc(Cl)c1` (stereo unspecified), the inhibition of mean fluorescence is -6.2% (inactive) and the inhibition of percent positive cells was determined as 0.6%.

For `CCOC(=O)c1c(-c2cc(Cl)c(OC)c(Cl)c2)oc2ccc(O)cc12`, the inhibition of mean fluorescence is -4.9% (inactive) and the inhibition of percent positive cells is -0.4%.

For `COc1cccc(-n2cc(C(=O)N=C3NC(=O)CS3)c3ccccc3c2=O)c1`, the inhibition of mean fluorescence was -5.7% (inactive) and the inhibition of percent positive cells was 0%.

On to `COc1ccc(N2CCN(C(CNC(=O)c3cccc(Cl)c3)c3cccnc3)CC2)cc1` (stereo unspecified), for which the inhibition of mean fluorescence was -42% (inactive) and the inhibition of percent positive cells is -1.7%.

Regarding `O=C(Nc1ccc2c(c1)OCCO2)C(c1ccccc1)N1CCOCC1` (stereo unspecified), the inhibition of mean fluorescence was 9.5% (inactive) and the inhibition of percent positive cells turned out to be 2.3%.

Regarding `O=C(O)c1c(F)c(F)c(F)c(F)c1Nc1cccc(C(F)(F)F)c1`, the inhibition of mean fluorescence is 6% (inactive) and the inhibition of percent positive cells was -0.1%.

In the case of `CC(C)c1ccc(NC(=O)C(c2ccc3c(c2)OCO3)N2CCC3(CC2)OCCO3)cc1` (stereo unspecified), the inhibition of mean fluorescence was 15.2% (inactive) and the inhibition of percent positive cells is -0.8%.

`CC(NC(=O)c1cccc(F)c1)C(c1cccs1)N1CCN(c2ccccc2F)CC1` (stereo unspecified): the inhibition of mean fluorescence was 16.4% (inactive) and the inhibition of percent positive cells is 0.2%.

Consider `COc1ccc(C2C(C(=O)Nc3ccc4c(c3)OCO4)c3ccccc3C(=O)N2C2CCCCC2)cc1` (stereo unspecified), for which the inhibition of mean fluorescence was 8% (inactive) and the inhibition of percent positive cells turned out to be 0.6%.

For `O=C(CN1C(=O)c2ccccc2C1=O)N=C1NC(=O)CS1`, the inhibition of mean fluorescence was 3.2% (inactive) and the inhibition of percent positive cells is -1.2%.

As for `CC(=O)c1cc2c(cc1NC(=O)CN1CCN(C(=O)c3ccco3)CC1)OCO2`, the inhibition of mean fluorescence was -5.2% (inactive) and the inhibition of percent positive cells was -0.1%.

As to `COc1ccc(S(=O)(=O)c2nnn3c2nc(Nc2ccc(C)cc2)c2ccccc23)cc1`, the inhibition of mean fluorescence was 8.2% (inactive) and the inhibition of percent positive cells is -0.3%.

For `O=C(NCCN1CCN(c2ccccc2)CC1)c1cccc(Cl)c1`, the inhibition of mean fluorescence is -5.6% (inactive) and the inhibition of percent positive cells is 0%.

Regarding `CCOC(=O)c1cnc2ccc(OC(F)(F)F)cc2c1Nc1ccccc1C(=O)O`, the inhibition of mean fluorescence is 22.4% (inactive) and the inhibition of percent positive cells came out at 0.6%.

Consider `CC1CC(C)CN(C(C(=O)Nc2ccc(C(C)C)cc2)c2ccc3c(c2)OCO3)C1` (stereo unspecified), for which the inhibition of mean fluorescence is 19.3% (inactive) and the inhibition of percent positive cells is -1.5%.

Consider `O=C(NC1CCCCC1)C(c1cc2c(cc1[N+](=O)[O-])OCO2)N1CCN(c2ccccc2)CC1` (stereo unspecified), for which the inhibition of mean fluorescence was -34.9% (inactive) and the inhibition of percent positive cells worked out at 0.3%.

Consider `COc1ccccc1N1CCN(C(CNC(=O)c2cccc(Cl)c2)c2cccnc2)CC1` (stereo unspecified), for which the inhibition of mean fluorescence was 72.3% (active) and the inhibition of percent positive cells came out at 15.4%.

As for `CCOC(=O)c1c(-c2ccc(OC)cc2)oc2ccc(O)cc12`, the inhibition of mean fluorescence is -20.8% (inactive) and the inhibition of percent positive cells was determined as 0.1%.

As to `O=C(O)c1cccnc1Nc1cccc(SC(F)(F)F)c1`, the inhibition of mean fluorescence is 64.5% (active) and the inhibition of percent positive cells turned out to be 8.8%.

As for `CCc1ccc(Nc2nc3c(S(=O)(=O)c4ccc(C)cc4)nnn3c3ccccc23)cc1`, the inhibition of mean fluorescence is 19.1% (inactive) and the inhibition of percent positive cells is -1.1%.

Regarding `N#Cc1c(NC(=O)CCN2C(=O)c3ccccc3C2=O)oc(-c2ccccc2)c1-c1ccccc1`, the inhibition of mean fluorescence was 19.7% (inactive) and the inhibition of percent positive cells is -0.3%.

As for `CCc1ccc(Nc2nc3c(S(=O)(=O)c4ccc(C(C)(C)C)cc4)nnn3c3ccccc23)cc1`, the inhibition of mean fluorescence was 3.7% (inactive) and the inhibition of percent positive cells was -0.1%.

In the case of `COc1ccc(Nc2nc3c(S(=O)(=O)c4ccccc4)nnn3c3ccsc23)cc1`, the inhibition of mean fluorescence was -41.7% (inactive) and the inhibition of percent positive cells stood at 0.3%.

With `Cc1ccc(S(=O)(=O)c2nnn3c2nc(Nc2cc(C)cc(C)c2)c2ccccc23)cc1`, the inhibition of mean fluorescence is -4% (inactive) and the inhibition of percent positive cells is -1.1%.

As for `Cc1ccccc1Nc1c(F)c(F)c(F)c(F)c1C(=O)O`, the inhibition of mean fluorescence is -18.8% (inactive) and the inhibition of percent positive cells is -1.9%.

As for `O=C(NCC(c1cccnc1)N1CCN(c2ccccc2F)CC1)C1CC1` (stereo unspecified), the inhibition of mean fluorescence was -8.8% (inactive) and the inhibition of percent positive cells is -0.7%.
